{"source": "paper PMC8384837", "about": "“Expanding the binding specificity for RNA recognition by a PUF domain”", "assay_in_all_cases": "yeast three-hybrid, YBZ-1, SC-Leu-His + 0.5 mM 3-AT, 4 days", "details_in_all_cases": "tags: N-Gal4 AD-HA kept; label: inside an RPR1-promoter hybrid RNA with tandem MS2 sites; ssRNA", "key": {"PUM1 PUF domain R3-EYS": {"target": "PUM1 PUF domain R3-EYS (Homo sapiens, UniProt Q14671 828-1176, C935E;R936Y;Q939S)", "procedure,_shortened": "(§1)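 Pumilio-1 PUF domain libraries, randomized at the three base-contacting residues of each repeat, were co-expressed with matching RNA elements from a centromeric plasmid in strain YBZ-1, which carries a LexA–MS2 coat fusion and a HIS3 reporter. Transformants grew for four days on SC-Leu (input) or on SC-Leu-His + 0.5 mM 3-AT (selection), and the repeat regions were PCR-amplified and Illumina-sequenced. The interaction score is the log change in variant frequency from input to selection. That logarithm is base 2, with a pseudocount of 1 where a variant was absent.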"}, "PUM1 PUF domain R7-EPW": {"target": "PUM1 PUF domain R7-EPW (Homo sapiens, UniProt Q14671 828-1176, S1079E;N1080P;E1083W)", "procedure,_shortened": "as §1"}, "PUM1 PUF domain R1-ARR": {"target": "PUM1 PUF domain R1-ARR (Homo sapiens, UniProt Q14671 828-1176, S863A;Q867R)", "procedure,_shortened": "as §1"}, "PUM1 PUF domain R4-GWW": {"target": "PUM1 PUF domain R4-GWW (Homo sapiens, UniProt Q14671 828-1176, N971G;H972W;Q975W)", "procedure,_shortened": "as §1"}, "PUM1 PUF domain R4-CYP": {"target": "PUM1 PUF domain R4-CYP (Homo sapiens, UniProt Q14671 828-1176, N971C;H972Y;Q975P)", "procedure,_shortened": "as §1"}, "PUM1 PUF domain R4-SNR": {"target": "PUM1 PUF domain R4-SNR (Homo sapiens, UniProt Q14671 828-1176, N971S;H972N;Q975R)", "procedure,_shortened": "as §1"}, "PUM1 PUF domain R4-RMR": {"target": "PUM1 PUF domain R4-RMR (Homo sapiens, UniProt Q14671 828-1176, N971R;H972M;Q975R)", "procedure,_shortened": "as §1"}, "PUM1 PUF domain R4-ARG": {"target": "PUM1 PUF domain R4-ARG (Homo sapiens, UniProt Q14671 828-1176, N971A;H972R;Q975G)", "sequence (Q14671 828-1176 N971A/H972R/Q975G)": "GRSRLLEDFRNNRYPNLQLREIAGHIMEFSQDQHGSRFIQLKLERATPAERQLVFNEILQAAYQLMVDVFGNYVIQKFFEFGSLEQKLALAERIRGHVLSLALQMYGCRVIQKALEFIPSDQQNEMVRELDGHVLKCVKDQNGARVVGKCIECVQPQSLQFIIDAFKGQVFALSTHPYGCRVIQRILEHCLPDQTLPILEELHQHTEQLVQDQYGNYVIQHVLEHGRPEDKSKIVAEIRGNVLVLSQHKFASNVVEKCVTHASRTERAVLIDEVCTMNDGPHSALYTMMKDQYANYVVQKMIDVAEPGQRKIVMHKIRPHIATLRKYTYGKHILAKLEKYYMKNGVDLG", "procedure,_shortened": "as §1"}, "PUM1 PUF domain R4-NPG": {"target": "PUM1 PUF domain R4-NPG (Homo sapiens, UniProt Q14671 828-1176, H972P;Q975G)", "sequence (Q14671 828-1176 H972P/Q975G)": "as the sequence (Q14671 828-1176 N971A/H972R/Q975G) above, with A144N, R145P counted along it", "procedure,_shortened": "as §1"}, "PUM1 PUF domain R7-KFY": {"target": "PUM1 PUF domain R7-KFY (Homo sapiens, UniProt Q14671 828-1176, S1079K;N1080F;E1083Y)", "procedure,_shortened": "as §1"}, "PUM1 PUF domain R8-VYF": {"target": "PUM1 PUF domain R8-VYF (Homo sapiens, UniProt Q14671 828-1176, N1122V;Q1126F)", "procedure,_shortened": "as §1"}}}
{"sequence": "GGCUAGAACUAGUGGAUCCCCCGGCGCCCGGCGGCUCGAGCCCGGGUAAGUGUAAGUAGUCUGCAUGCCGCCGGGCGCCAUGCCUGCAGGUCGACUCUAGAAAACAUG", "values": [{"measurement": "binding signal", "setting": "PUM1 PUF domain R3-EYS", "value": "4.44 log2 enrichment (interaction score)"}]}
{"sequence": "GGCUAGAACUAGUGGAUCCCCCGGCGCCCGGCGGCUCGAGCCCGGGUAAGUUUAAAUAGUCUGCAUGCCGCCGGGCGCCAUGCCUGCAGGUCGACUCUAGAAAACAUG", "values": [{"measurement": "binding signal", "setting": "PUM1 PUF domain R7-EPW", "value": "2.81 log2 enrichment (interaction score)"}]}
{"sequence": "GGCUAGAACUAGUGGAUCCCCCGGCGCCCGGCGGCUCGAGCCCGGGUAAGUGUAAAUUGUCUGCAUGCCGCCGGGCGCCAUGCCUGCAGGUCGACUCUAGAAAACAUG", "values": [{"measurement": "binding signal", "setting": "PUM1 PUF domain R1-ARR", "value": "1.97 log2 enrichment (interaction score)"}]}
{"sequence": "GGCUAGAACUAGUGGAUCCCCCGGCGCCCGGCGGCUCGAGCCCGGGUAAGUGUACAUAGUCUGCAUGCCGCCGGGCGCCAUGCCUGCAGGUCGACUCUAGAAAACAUG", "values": [{"measurement": "binding signal", "setting": "PUM1 PUF domain R4-GWW", "value": "0.85 log2 enrichment (interaction score)"}, {"measurement": "binding signal", "setting": "PUM1 PUF domain R4-CYP", "value": "6.17 log2 enrichment (interaction score)"}, {"measurement": "binding signal", "setting": "PUM1 PUF domain R4-SNR", "value": "2.06 log2 enrichment (interaction score)"}, {"measurement": "binding signal", "setting": "PUM1 PUF domain R4-RMR", "value": "2.94 log2 enrichment (interaction score)"}, {"measurement": "binding signal", "setting": "PUM1 PUF domain R4-ARG", "value": "1.86 log2 enrichment (interaction score)"}, {"measurement": "binding signal", "setting": "PUM1 PUF domain R4-NPG", "value": "1.42 log2 enrichment (interaction score)"}]}
{"sequence": "GGCUAGAACUAGUGGAUCCCCCGGCGCCCGGCGGCUCGAGCCCGGGUAAGUAUAAAUAGUCUGCAUGCCGCCGGGCGCCAUGCCUGCAGGUCGACUCUAGAAAACAUG", "values": [{"measurement": "binding signal", "setting": "PUM1 PUF domain R7-KFY", "value": "2.56 log2 enrichment (interaction score)"}]}
{"sequence": "GGCUAGAACUAGUGGAUCCCCCGGCGCCCGGCGGCUCGAGCCCGGGUAAGCGUAAAUAGUCUGCAUGCCGCCGGGCGCCAUGCCUGCAGGUCGACUCUAGAAAACAUG", "values": [{"measurement": "binding signal", "setting": "PUM1 PUF domain R8-VYF", "value": "2.73 log2 enrichment (interaction score)"}]}
{"sequence": "GGCUAGAACUAGUGGAUCCCCCGGCGCCCGGCGGCUCGAGCCCGGGUAAGUCUAAAUAGUCUGCAUGCCGCCGGGCGCCAUGCCUGCAGGUCGACUCUAGAAAACAUG", "values": [{"measurement": "binding signal", "setting": "PUM1 PUF domain R7-KFY", "value": "3.1 log2 enrichment (interaction score)"}]}
{"sequence": "GGCUAGAACUAGUGGAUCCCCCGGCGCCCGGCGGCUCGAGCCCGGGUAAGUGUAAAUGGUCUGCAUGCCGCCGGGCGCCAUGCCUGCAGGUCGACUCUAGAAAACAUG", "values": [{"measurement": "binding signal", "setting": "PUM1 PUF domain R1-ARR", "value": "0.69 log2 enrichment (interaction score)"}]}
